# Assay results reported in the supplement of paper PMC8253809.
# What was measured:
# Assay in all cases: growth inhibition (% activity, log2 RLU normalised to DMSO / staurosporine); higher = more growth inhibition
# Conditions in all cases: 33 µM
# DIPGX29 = system: DIPGX29 (H3.3 K27M diffuse intrinsic pontine glioma line)
# Summary of the method: (§1)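 pHGG cell lines and H9-derived neural stem cells were grown on Geltrex-coated 384-well plates. Approved drugs were added by pin tool at a single final concentration of about 33 μM, in triplicate, for 7 days at 37 °C, 5% CO2. CellTiter-Glo luminescence was log2-transformed and normalised per plate to % activity between solvent and positive control wells. The growth-inhibition value is the median over replicates.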
# DIPGX37 = system: DIPGX37 (H3.3 K27M diffuse intrinsic pontine glioma line)
# Summary of the method: as §1
# DIPGX7 = system: DIPGX7 (H3.3 K27M diffuse intrinsic pontine glioma line)
# Summary of the method: as §1
# DIPGX9 = system: DIPGX9 (diffuse intrinsic pontine glioma line)
# Summary of the method: as §1
# HGGX39 = system: HGGX39 (paediatric high-grade glioma line)
# Summary of the method: as §1
# HGGX6 = system: HGGX6 (H3.3 G34R paediatric high-grade glioma line)
# Summary of the method: as §1
# HNSC = system: HNSC
# Summary of the method: as §1
# SUDIPGIV = system: SUDIPGIV (diffuse intrinsic pontine glioma line)
# Summary of the method: as §1
# SUDIPGVI = system: SUDIPGVI (diffuse intrinsic pontine glioma line)
# Summary of the method: as §1
# SUDIPGXIII = system: SUDIPGXIII (diffuse intrinsic pontine glioma line)
# Summary of the method: as §1
SMILES,growth inhibition (DIPGX29),growth inhibition (DIPGX37),growth inhibition (DIPGX7),growth inhibition (DIPGX9),growth inhibition (HGGX39),growth inhibition (HGGX6),growth inhibition (HNSC),growth inhibition (SUDIPGIV),growth inhibition (SUDIPGVI),growth inhibition (SUDIPGXIII)
C[C@@H]1CC[C@H]2[C@@H](C)C(=O)O[C@@H]3O[C@@]4(C)CC[C@@H]1[C@]32OO4,3.47%,-0.962%,4.12%,4.81%,4.98%,4.39%,14.5%,12.8%,-4.44%,20.5%
C=C(C)[C@@H]1[C@H]2OC(=O)[C@@H]1[C@]1(O)C[C@H]3O[C@]34C(=O)O[C@H]2[C@]14C,-0.435%,1.09%,-0.608%,0.386%,1.14%,0.986%,-1.08%,-0.711%,2.74%,0.384%
COc1cc2c(cc1OC)[C@@]13CCN4CC5=CCO[C@H]6CC(=O)N2[C@H]1[C@H]6[C@H]5C[C@H]43,-3.31%,0.569%,3.92%,0.679%,5.09%,-3.27%,19.6%,0.395%,1.58%,10.4%
Cc1cccc(Cc2c[nH]cn2)c1C,1.63%,3.84%,4.17%,3.18%,5.48%,2.59%,4.93%,6.05%,6.15%,0.33%
c1ccc2c(c1)sc1ccccc12,-2.47%,-0.0217%,-2.61%,-1.01%,-2.68%,-1.23%,-4.08%,-1.98%,-1.87%,1.54%
Cc1cccc(C)c1NC(=O)CN1CCCC1=O,-3.64%,-1.99%,-0.96%,-1.24%,-0.565%,-3.14%,6.05%,-2.89%,-1.55%,-1.38%
Cc1c(N)nc(C(CC(N)=O)NCC(N)C(N)=O)nc1C(=O)NC(C(=O)NC(C)C(O)C(C)C(=O)NC(C(=O)NCCc1nc(-c2nc(C(=O)NCCC[S+](C)C)cs2)cs1)C(C)O)C(O[C@@H]1O[C@@H](CO)[C@@H](O)[C@H](O)[C@@H]1O[C@H]1O[C@H](CO)[C@@H](O)[C@H](OC(N)=O)[C@@H]1O)c1cnc[nH]1 (stereo not given in full),3.71%,5.42%,1.63%,17.8%,8.29%,4.24%,56.5%,32.5%,1.68%,4.14%
COc1ccc(OC)c(C(O)C(C)N)c1 (stereo not given),0.864%,2.94%,-0.264%,0.24%,3.05%,1.53%,1.54%,0.0544%,3.12%,-0.103%
CNC(=O)Oc1ccc2c(c1)[C@]1(C)CCN(C)[C@@H]1N2C,-0.0328%,2.09%,-0.713%,-0.267%,-1.19%,1.68%,-0.354%,-0.781%,2.19%,1.12%
CC(C)NCC(O)c1ccccc1Cl (stereo not given),0.364%,-1.04%,-0.863%,-0.306%,2.3%,1.8%,-2.5%,0.901%,0.486%,-0.265%
C=C1C[C@@H]2[C@H](CC[C@]3(C)C(=O)CC[C@@H]23)[C@@]2(C)C=CC(=O)C=C12,2.35%,1.24%,3.42%,2.01%,0.458%,-1.58%,-0.552%,-2.53%,-2.19%,0.875%
Cc1cc(C(C#N)c2ccc(Cl)cc2)c(Cl)cc1NC(=O)c1cc(I)cc(I)c1O (stereo not given),-4.52%,-1.84%,-0.384%,-2.01%,-0.728%,-4.74%,4.96%,-0.00583%,-3.36%,3.29%
CNCC(=O)c1ccc(O)c(O)c1,-1.95%,2.52%,-0.724%,-0.688%,0.248%,-0.714%,-1.87%,0.154%,-1.65%,3.12%
CC(C)N(CCNC(=O)CN1CCCC1=O)C(C)C,2.94%,3.86%,1.76%,4.77%,3.31%,3.19%,1.2%,-0.694%,3.19%,2.1%
O=C(O[C@H]1C[N+]2(CCCOc3ccccc3)CCC1CC2)C(O)(c1cccs1)c1cccs1,-1.76%,-1.33%,-0.665%,-1.04%,-0.0721%,-0.623%,3.39%,-1.77%,-5.53%,0.0508%
NCC(CC(=O)O)c1ccc(Cl)cc1 (stereo not given),1.57%,-2.95%,2.49%,1.01%,0.323%,-0.203%,33.3%,2.9%,-4.01%,0.136%
O=S(=O)(F)Cc1ccccc1,0.493%,-0.634%,-0.837%,-0.877%,-0.194%,-1.52%,-0.438%,-0.0165%,1.21%,0.305%
O=C1CC[C@@]2(O)[C@H]3Cc4ccc(O)c5c4[C@@]2(CCN3CC2CC2)[C@H]1O5,1.67%,1.95%,2.36%,2.58%,3.26%,2.55%,3.56%,1.52%,3.67%,-0.861%
CC(C)c1c(CN(C)C(C)Cc2ccccc2)n(C)n(-c2ccccc2)c1=O (stereo not given),2.25%,0.985%,2.59%,-0.334%,-0.152%,-0.564%,48.4%,1.4%,-1.33%,2.29%
CN1[C@@H]2C[C@@H](OC(=O)[C@H](CO)c3ccccc3)C[C@H]1[C@@H]1O[C@@H]12,-4.79%,-2%,-0.341%,-2.82%,-2.31%,-3.37%,23.8%,-3.93%,-9.6%,0.487%
